According to PubChem BioAssay AID2401 (Southern Research Specialized Biocontainment Screening …, 2010):
Out of some 2,200 compounds screened, about 530 (24%) were called active.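 How the source made its calls: active means inhibition above a set limit at one or more concentrations of the dose series; inactive means inhibition under that limit at every dose.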 Not all results are given here. Where a call stands in place of a potency, no number is given. Potency and affinity values are given separately.

Assay: S. Typhimurium nonspecific reporter signal inhibition – Salmonella Typhimurium, GFP fluorescence, counter-screen for PhoP regulon inhibitor project, dose response (AID 2401);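 further: S. typhimurium with Mg-insensitive nmpC-GFP reporter grown at 10 µM Mg2+; drop in reporter fluorescence reflects general culture growth inhibition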
Conditions: 4 h; series mostly up to 150 µM
For `c1ccc(Nc2nc3ccccc3[nH]2)nc1`, the outcome was “inactive”. For `CC(=O)Nc1cccc(-c2csc(Nc3ccccn3)n2)c1`, the outcome was “inactive”. With `Clc1ccc(Cn2ncc3c(NCc4ccco4)ncnc32)c(Cl)c1` the outcome was “inactive”. With `Cc1nc2cc(NC(=O)N3CCN(c4ccccn4)CC3)ccc2o1` the outcome was “inactive”. In the case of `CC(C)N(Cc1nc(-c2ccccc2)no1)C(=O)CN(C)S(=O)(=O)c1ccccc1`, the outcome is reported as “inactive”. With `COc1ccccc1NCCC(=O)OCC(=O)NC1CCCCCC1` the outcome was “inactive”. With `Cc1ccc(NC(=O)CO/N=C(\N)c2nonc2N)cc1` the outcome was “inactive”. In the case of `O=c1cc(CSc2nc(NCc3ccccc3)c3ccccc3n2)nc2ccc(Cl)cn12`, the outcome is reported as “inactive”. For `N/C(=N\OC(=O)N1c2ccccc2Sc2ccccc21)c1ccccc1`, the outcome was “inactive”. In the case of `Cc1cc(C)cc(OC(=O)CS(=O)c2ccc(C(F)(F)F)cc2[N+](=O)[O-])c1` (centres undefined), the outcome is reported as “inactive”. With `CCCOc1ccc(/C=N/O)cc1` the outcome was “inactive”. For `C=C(C)C1Cc2cc3ccc(=O)oc3cc2O1` (centres undefined), the outcome was “inactive”. With `CCOc1cc(C2Nc3cccc4cccc(c34)N2)ccc1O` the outcome was “inactive”. In the case of `CC(=O)N/N=C/c1ccc(OCCOc2ccc(Br)cc2)cc1`, the outcome is reported as “inactive”. With `COC(=O)CCC(=O)Nc1ccc(OC)cc1` the outcome was “inactive”. With `COc1cccc(-n2c(SCc3cc(=O)oc4cc(O)c(O)cc34)nc3ccccc3c2=O)c1` the outcome was “inactive”. For `O=C(Cn1cnc2scc(-c3ccccc3)c2c1=O)N1CCOCC1`, the outcome was “inactive”. With `COc1ccccc1Nc1nc(-c2c(C)[nH]c3ccccc23)cs1` the outcome was “inactive”. With `N#Cc1c(N)n[nH]c1-c1cc2c([nH]1)CCCC2` the outcome was “inactive”. With `Cc1ccc(CNC(=O)Nc2cccs2)cc1` the outcome was “inactive”. In the case of `CCc1cccc2c(C#N)cn(CC(=O)NCCOC)c12`, the outcome is reported as “inactive”. In the case of `Cc1nc(N2CCN(Cc3ccccc3)CC2)nc2c1C(=O)CC(C)C2` (centres undefined), the outcome is reported as “inactive”. For `Cc1cc(C)n(-c2ccc(C(=O)OCC(=O)Nc3ccc([N+](=O)[O-])cc3)cc2)n1`, the outcome was “inactive”. With `O=C(OCCN1C(=O)c2ccccc2C1=O)c1ccc(S(=O)(=O)N2CCCCCC2)cc1` the outcome was “inactive”. For `COc1ccc(/C=C2\CN(Cc3ccccc3)C/C(=C\c3ccc(OC)cc3)C2=O)cc1`, the outcome was “inactive”. For `N/C(=N\OC(=O)Nc1ccc(Cl)cc1)c1ncc(C(F)(F)F)cc1Cl`, the outcome was “inactive”. In the case of `COc1cccc(C=NCC(C)N=Cc2cccc(OC)c2O)c1O` (centres undefined), the outcome is reported as “inactive”. With `Cn1c(CO)cnc1SCc1ccc([N+](=O)[O-])cc1` the outcome was “inactive”. With `Cc1nn(-c2ccccc2)c2sc(-c3n[nH]c(=S)o3)cc12` the outcome was “inactive”. For `COc1ccc(C(=O)NC(=S)NCc2ccc(-c3nc4ccccc4o3)cc2)cc1OC`, the outcome was “inactive”. For `O=C1NC(c2ccc3c(c2)OCO3)Oc2ccccc21` (centres undefined), the outcome was “inactive”. In the case of `O=C(O)CCC(=O)NCC1OCCc2ccccc21` (centres undefined), the outcome is reported as “inactive”. For `C=CCNc1nnc(Cl)c2ccccc12`, the outcome was “inactive”. For `CCCCCCCCOC(=O)C1=C(C)Nc2nnnn2C1c1cccs1` (centres undefined), the outcome was “inactive”. For `CCOC(=O)c1c(/N=C/c2ccc(O)cc2O)sc2c1CCC2`, the outcome was “inactive”. For `O=C(c1ccc(Cl)cc1Cl)C1(n2cncn2)Oc2ccccc2C1O` (centres undefined), the outcome was “inactive”. With `Cc1sc(NC(=O)c2ccco2)c(CN2CCN(c3ccc(F)cc3)CC2)c1C` the outcome was “inactive”. In the case of `O=C(CCN1CCN(c2ccc(F)cc2)CC1)Nc1ccccc1F`, the outcome is reported as “inactive”. For `CCOC(=O)c1cc2sc(C)cc2n1CC(=O)NCc1ccc(F)cc1`, the outcome was “inactive”. For `CC(C(=O)Nc1cc([N+](=O)[O-])ccc1Cl)N1CCN(c2ccccc2O)CC1` (centres undefined), the outcome was “inactive”. With `CC(C)NC(=O)/C(=N\O)c1ccccc1` the outcome was “inactive”. With `CCOC(=O)C(/C=C(\C#N)C(=O)OCC)=C(/N)N1CCN(c2c(C)cccc2C)CC1` the outcome was “inactive”. In the case of `O=[N+]([O-])c1ccc(NCCCNS(=O)(=O)c2ccccc2)c(Cl)c1`, the outcome is reported as “inactive”. In the case of `O=S(=O)(Nc1cc(Sc2ncn[nH]2)c(O)c2ccccc12)c1ccccc1`, the outcome is reported as “inactive”. In the case of `Nc1c(-c2ccccc2)cnn1-c1cccc([N+](=O)[O-])c1`, the outcome is reported as “inactive”. For `CCC(Sc1ncccc1C(=O)OC(C)C)C(=O)N1CCOCC1` (centres undefined), the outcome was “inactive”. For `Cc1ccc(C)n1-c1cc(S(=O)(=O)N2CCOCC2)ccc1N1CCCC1`, the outcome was “inactive”. With `Cc1cc(Nc2ccccc2F)n2ncnc2n1` the outcome was “inactive”. In the case of `N#Cc1ccc(CSc2nnc(-c3ccncc3)n2CCc2ccccc2)cc1`, the outcome is reported as “inactive”. With `O=C(NN=C1CCN(Cc2ccccc2)CC1)c1cc2ccccc2cc1O` the outcome was “inactive”. With `C/C(=N\NC(=O)c1ccccc1)c1ccc2c(c1)OCO2` the outcome was “inactive”. With `CN(C(=S)Nc1ccc(Oc2ccccc2)cc1)c1ccc(O)cc1` the outcome was “inactive”. In the case of `CC(C)Cn1c(-c2ccccc2)nc2ccccc2c1=O`, the outcome is reported as “inactive”. For `COC(=O)c1c(C(=O)OC)c(-c2cccc(C)c2)n2c1CS(=O)(=O)C2`, the outcome was “inactive”. With `NC(=NCCc1c[nH]c2ccccc12)NC(=O)c1ccc(F)cc1` the outcome was “inactive”. With `CC1CCN(c2ccc(NC(=S)NC(=O)c3ccc(-c4cccc([N+](=O)[O-])c4)o3)cc2)CC1` the outcome was “inactive”. With `CCOc1ccc(-c2noc(CCCC(N)=O)n2)cc1OC` the outcome was “inactive”. For `O=C(CNC(=O)c1ccco1)OCC(=O)c1ccc2c(c1)CCCC2`, the outcome was “inactive”. With `C/C(=N\n1nnnc1Nc1ccccc1)c1ccc(N)cc1` the outcome was “inactive”. With `COc1ccc(NC(=O)CSc2nc(C)cs2)cc1OC` the outcome was “inactive”. For `c1ccc(CCNc2nc3ccccc3s2)cc1`, the outcome was “inactive”. For `Cc1cc(NC(=O)c2cnn3cccnc23)no1`, the outcome was “inactive”. With `COc1ccc(-c2ccc(-c3noc(-c4cccs4)n3)c(OC)n2)cc1` the outcome was “inactive”. In the case of `COc1ccc(NC(C)C(=O)Nc2ccc(C(C)(C)C)cc2)cc1Cl` (centres undefined), the outcome is reported as “inactive”. With `CC1CCCCN1CCNS(=O)(=O)c1ccc2c(c1)oc(=O)n2C` (centres undefined) the outcome was “inactive”. In the case of `Cc1ccccc1-n1nnnc1Sc1nnnn1-c1ccccc1`, the outcome is reported as “inactive”. In the case of `C=CCn1c(SCc2c(C(=O)OC)sc(N)c2C(=O)OC)nnc1-c1ccc(Cl)cc1`, the outcome is reported as “inactive”. For `CSCCC(NC(=O)c1cccc(C)c1)C(=O)OCC(=O)NC(=O)c1cccn1C` (centres undefined), the outcome was “inactive”. With `COc1ccc(-c2cc(C(=O)O)[nH]n2)cc1OC` the outcome was “inactive”. With `O=C(O)CCc1nn2c3ccccc3n(CC(=O)c3ccccc3)c2nc1=O` the outcome was “inactive”. In the case of `COc1ccccc1/C=C1\CCCC2=C1Nc1nnnn1C2c1ccccc1OC` (centres undefined), the outcome is reported as “inactive”. In the case of `CCN(CC(=O)N1CCN(Cc2ccccc2)CC1)S(=O)(=O)c1ccc(F)cc1`, the outcome is reported as “inactive”. In the case of `S=C(Nc1cccc(Cl)c1)Nc1cccc2cnccc12`, the outcome is reported as “inactive”. In the case of `S=C(NCc1cccnc1)Nc1ccc(Cl)cc1`, the outcome is reported as “inactive”. With `CSC(=NS(=O)(=O)c1ccccc1)SC` the outcome was “inactive”. In the case of `CCN(CC)c1ccc(/C=C(\C#N)C(=O)NCc2ccco2)cc1`, the outcome is reported as “inactive”. In the case of `CCOC(=O)C1=C(C)NC(=O)NC1c1c(OCC(=O)N2CCCCC2)ccc2ccccc12` (centres undefined), the outcome is reported as “inactive”. For `O=C(NCCSCc1ccccc1)c1ccc(F)cc1`, the outcome was “inactive”. With `CCOc1ccc(-c2nnc(NC(=O)CCCOc3cccc(C)c3)o2)cc1` the outcome was “inactive”. For `COc1ccc(Br)cc1C(=O)NCc1cccnc1`, the outcome was “inactive”. For `C=CCNc1sc(C(=O)c2ccc(C)cc2)c(N)c1C#N`, the outcome was “inactive”. With `Cc1ccc(C(=O)NCC(=O)OCC(=O)N2CCCc3ccccc32)cc1` the outcome was “inactive”. With `CCC(OC(=O)C(NC(=O)c1ccccc1)c1ccccc1)C(=O)Nc1cc(C)on1` (centres undefined) the outcome was “inactive”. In the case of `COc1ccc(-c2nnc(SCC(=O)NCc3ccco3)o2)cc1`, the outcome is reported as “inactive”. With `CCn1c(SCC(=O)N2CCCCC2)nc(O)cc1=O` the outcome was “inactive”. With `CC(=O)N1C(=O)C2(C(C#N)=C(N)Oc3c2c(C)nn3-c2ccccc2)c2ccccc21` (centres undefined) the outcome was “inactive”. For `Oc1ccc(N2CCN(Cc3ccc(OCCCN4CCCCC4)cc3)CC2)cc1`, the outcome was “inactive”. With `O=C(COC(=O)/C=C/c1ccco1)Nc1cccc([N+](=O)[O-])c1` the outcome was “inactive”. With `CCc1c(C)c2cc(Cl)c(O)c(CN(C)C)c2oc1=O` the outcome was “inactive”. In the case of `Cc1[nH]c2ccccc2c1/C=N/Nc1ccc(F)cc1F`, the outcome is reported as “inactive”. In the case of `COc1ccc(-c2[nH]ncc2/C=C(\C#N)C(=O)NC2CC2)cc1`, the outcome is reported as “inactive”. For `N#Cc1nc(Cc2cccc3ccccc23)oc1NCCCN1CCOCC1`, the outcome was “inactive”. In the case of `CCCSc1ncc(Cl)c(C(=O)Nc2ccc(S(=O)(=O)N3CC(C)OC(C)C3)cc2)n1` (centres undefined), the outcome is reported as “inactive”. In the case of `CCn1nc(C(=O)NCc2ccco2)c(Cl)c1Cl`, the outcome is reported as “inactive”. With `CCN(CC)Cc1c[nH]c2c(C(=O)OC)cccc12` the outcome was “inactive”. For `Cc1ccccc1Cn1nc(C)c(NC(=O)c2noc3c2CCc2ccccc2-3)c1C`, the outcome was “inactive”. For `c1nc(N2CCC3(CC2)OCCO3)c2c3c(sc2n1)CCCC3`, the outcome was “inactive”. For `COCCSc1ccccc1C(=O)NCC1CCCO1` (centres undefined), the outcome was “inactive”. In the case of `COc1ccccc1Nc1nc(NCc2ccco2)c2ccccc2n1`, the outcome is reported as “inactive”. For `CCCOc1ccc(C2NC(=S)NC(c3ccccc3)=C2C(=O)Nc2ccc(C)cc2)cc1OC` (centres undefined), the outcome was “inactive”. In the case of `N#Cc1nc(-c2cccs2)oc1NCCCN1CCOCC1`, the outcome is reported as “inactive”. In the case of `COc1ccc(C)cc1NC(=O)C(Sc1nnc(-c2ccncc2)n1-c1ccc(Cl)cc1)c1ccccc1` (centres undefined), the outcome is reported as “inactive”. For `COc1ccc(OC)c(/C=N/NC(=O)Cc2nc3ccccc3[nH]2)c1`, the outcome was “inactive”. With `Cc1ccc(/C=N/NC(=O)Cn2cnc3ccccc32)o1` the outcome was “inactive”. For `C=CCn1c(SCCOc2ccc(OC)cc2)nnc1C(C)NC(=O)c1ccc(OC)cc1` (centres undefined), the outcome was “inactive”. In the case of `O=C(CSCc1nc2ccccc2[nH]1)Nc1ccc2ccccc2c1`, the outcome is reported as “inactive”. In the case of `CC(Cl)C(=O)NNc1cccc(Cl)n1` (centres undefined), the outcome is reported as “inactive”. With `O=S(=O)(c1ccc2c(c1)OCCO2)N1CCN(c2cccc(Cl)c2)CC1` the outcome was “inactive”. With `O=C(CSc1ncn[nH]1)Nc1cccc2ccccc12` the outcome was “inactive”. With `COc1ccc(Oc2ccccc2/C=N/O)cc1` the outcome was “inactive”. With `CCCNC(=O)CN(C1CCCCC1)S(C)(=O)=O` the outcome was “inactive”. With `Cc1nnc(SC(C)C(=O)Nc2ccc(S(=O)(=O)N3CCCCCC3)cc2)s1` (centres undefined) the outcome was “inactive”. With `O=S(=O)(/N=C(/Nc1cccc2ccccc12)c1ccccc1)c1cccs1` the outcome was “inactive”. With `COc1ccc(-c2ccccc2)cc1NCc1ccccc1C` the outcome was “inactive”.
